Structures are written as SMILES. “And” between values parts separate entries of the source, which are not always exact repeats. Identical values can stand only once. The source made the active and inactive calls. The calls were made as follows: active = hit-call score of the fitted dose curve at least 0.9, where 1 is the maximum; inactive = score below 0.9.

Read-out in this assay: Matrix Metallopeptidase 9 (MMP9), MMP9 (gene 4318)
As to the kind of experiment: BSK_KF3CT_MMP9: BioMAP Diversity Plus: KF3CT Assay for Matrix Metallopeptidase 9 (MMP9) Biomarker Activity (AID 2283074). As to conditions: primary human keratinocytes with fibroblasts; actives raise or lower the signal. As for the experimental part: BSK_KF3CT is a cell-based, multiplexed-readout assay that uses keratinocytes and foreskin fibroblasts, a human skin primary cell co-culture, with measurements taken at 24 hours after chemical dosing in a 96-well plate.BSK_KF3CT_MMP9 is an assay component measured in the BSK_KF3CT assay. It measures MMP-9 antibody related to regulation of gene expression using ELISA technology.Data from the assay component BSK_KF3CT_MMP9 was analyzed into 1 assay endpoint. This assay endpoint, BSK_KF3CT_MMP9, was analyzed with bidirectional fitting relative to DMSO as the negative control and baseline of activity. Using a type of binding reporter, gain or loss-of-signal activity can be used to understand changes in the signaling as they relate to the gene MMP9. Furthermore, this assay endpoint can be referred to as a primary readout, because this assay has produced multiple assay endpoints where this one serves a signaling function. To generalize the intended target to other relatable targets, this assay endpoint is annotated to the protease intended target family, where the subfamily is matrix metalloproteinase.
The levels of cell surface (or secreted, indicated by the prefix "s") biomarker endpoints were measured by ELISA. Overt cytotoxicity to cells in confluent adherent cultures (all systems other than the BT system) was assessed by measuring total protein levels using sulforhodamine B (SRB) staining in parallel cultures at the time of biomarker measurements, indicated as SRB endpoints. For proliferation assays for adherent cell types, individual cell types are cultured at sub-confluence and relative cell numbers quantified by SRB staining at time points optimized for each system (48 h: 3C and CASM3C systems; 72 h: BT and HDF3CGF systems; 96 h: SAg system). SRB was performed by staining cells with 0.1% SRB after fixation with 10% TCA and reading wells at 560 nm.Viability and proliferation of PBMC (T cells) was quantified by Alamar Blue reduction for the SAg and BT systems. For PBMC viability (referred to as PBMC Cytotoxicity within the assay endpoint names), cells were plated (75,000/well in a 96-well plate) and then chemical samples added for 1 h before addition of activators, SEB and TSST-1 (20 ng/mL final concentration each). Cells were incubated for 90 h. Then, Alamar Blue (20 uL/well) (Invitrogen, Cat DAL1100) was added for 6 h, and the plates were read with a fluorescence microplate reader at 546/580 nm (excitation/emission). For PBMC proliferation, cells were plated and activated as above but incubated for only 16 h prior to addition of Alamar Blue. Plates were read after 6 h.
For `O=C(c1ccc(O)cc1O)c1ccc(O)cc1O`, the result was inactive.

For the compound `CCN(CC)C(=O)c1cccc(C)c1`, the outcome was inactive.

`COC(=O)c1ccc(I)cc1S(=O)(=O)NC(=O)Nc1nc(C)nc(OC)n1`: the result was inactive.

Take `c1ccc2[nH]c(-c3cscn3)nc2c1`: the result was inactive.

Consider `CC(C)(c1ccc(O)cc1)c1ccc(O)cc1`, for which the result was inactive.

`C#CCOC(=O)[C@@H](C)Oc1ccc(Oc2ncc(Cl)cc2F)cc1`: the outcome was inactive.

As to `CC(=O)S[C@@H]1CC2=CC(=O)CC[C@]2(C)[C@H]2CC[C@@]3(C)[C@@H](CC[C@@]34CCC(=O)O4)[C@H]12`, the outcome was inactive.

As for `C[C@]12CC[C@@H]3c4ccc(O)cc4C[C@@H](CCCCCCCCCS(=O)CCCC(F)(F)C(F)(F)F)[C@H]3[C@@H]1CC[C@@H]2O` (stereo not given in full), the result was inactive.

What is called AC50 is the midpoint of the concentration-response curve, whichever way the signal moves. `Oc1ccc(C(c2ccc(O)cc2)C(Cl)(Cl)Cl)cc1`: the AC50 was 24.6 µM (active).

Consider `CCCN(CCC)c1c([N+](=O)[O-])cc(C(F)(F)F)c(N)c1[N+](=O)[O-]`, for which the AC50 was 33.6 µM (active).

`N#CSCSc1nc2ccccc2s1`: the AC50 was 10.6 µM (active) and 10.3 µM (active).

As to `CCOC(=O)c1ccc(O)cc1`, the result was inactive.

For the compound `CCOC(=O)COc1cc(-n2ncc(C(F)(F)F)c(C)c2=O)c(F)cc1Cl`, the outcome was inactive.

As for `CCOC(=O)[C@H](C)Oc1ccc(Oc2nc3ccc(Cl)cc3o2)cc1`, the result was inactive.

In the case of `CCOC(=O)C(C)Oc1ccc(Oc2cnc3cc(Cl)ccc3n2)cc1` (stereo not given), the outcome was inactive.

As to `CCN(Cc1c(F)cccc1Cl)c1c([N+](=O)[O-])cc(C(F)(F)F)cc1[N+](=O)[O-]`, the outcome was inactive.

Consider `CN(C)C(=O)Nc1ccc(Cl)c(Cl)c1`, for which the result was inactive.

In the case of `COC(=O)c1ccccc1S(=O)(=O)NC(=O)Nc1nc(OC(F)F)cc(OC(F)F)n1`, the outcome was inactive.

Turning to `O=C(Nc1ccc([N+](=O)[O-])cc1Cl)c1cc(Cl)ccc1O`, the AC50 is 0.313 µM (active).

For the compound `CCOC(=O)NCCOc1ccc(Oc2ccccc2)cc1`, the AC50 was 30.3 µM (active).

Take `CC(C)(C)[C@@H](O)[C@@H](Cc1ccc(Cl)cc1)n1cncn1`: the result was inactive.

As for `CCCOC(=O)c1ccc(C(=O)OCCC)nc1`, the outcome was inactive.

As to `O=C(c1ccccc1)C1CCCCC1`, the outcome was inactive.

For the compound `CCCOC(=O)NCCCN(C)C`, the outcome was inactive.

With `O=C(O)C1(C(=O)Nc2ccc(Cl)cc2Cl)CC1`, the result was inactive.

In the case of `CCCCOC(=O)[C@@H](C)Oc1ccc(Oc2ccc(C(F)(F)F)cn2)cc1`, the outcome was inactive.

As to `CCCCCCC(C)OC(=O)COc1nc(F)c(Cl)c(N)c1Cl` (stereo not given), the outcome was inactive.

As for `CCCCCOC(=O)COc1cc(N2C(=O)C3=C(CCCC3)C2=O)c(F)cc1Cl`, the AC50 was 20 µM (active).

Consider `COCCO`, for which the result was inactive.

As to `CCCCOC(=O)C(C)Oc1ccc(Oc2ccc(C(F)(F)F)cn2)cc1` (stereo not given), the outcome was inactive.

As to `COc1nc(C)nc(NC(=O)NS(=O)(=O)c2ccccc2OCCCl)n1`, the outcome was inactive.

Regarding `COC(=O)c1c(Cl)nn(C)c1S(=O)(=O)NC(=O)Nc1nc(OC)cc(OC)n1`, the outcome was inactive.

Regarding `N[C@@H](Cc1cc(I)c(Oc2ccc(O)c(I)c2)c(I)c1)C(=O)O`, the result was inactive.

For the compound `CCCCC(CC)COC(=O)c1ccccc1C(=O)O` (stereo not given), the outcome was inactive.

Take `CCC(C)OC(=O)N1CCCCC1CCO` (stereo not given): the outcome was inactive.

As for `CCNc1nc(N)nc(Cl)n1`, the outcome was inactive.

In the case of `COC(=O)c1cccc(C)c1S(=O)(=O)NC(=O)Nc1nc(OCC(F)(F)F)nc(N(C)C)n1`, the outcome was inactive.

For the compound `COC(=O)c1ccc(CNS(C)(=O)=O)cc1S(=O)(=O)NC(=O)Nc1nc(OC)cc(OC)n1`, the result was inactive.

`S=C([S-])NCCNC(=S)[S-].[Mn+2]`: the AC50 is 36.6 µM (active).

On to `COC(=O)CSc1cc(N=c2sc(=O)n3n2CCCC3)c(F)cc1Cl`, for which the outcome was inactive.

The values are drawn from PubChem BioAssay (EPA / NIEHS).
